Among the targets are RELARELA (p65 homodimer) (Homo sapiens, UniProt Q04206 1-307); p50p50 homodimer (Homo sapiens, UniProt P19838 7-356); RELB subunit;p50 subunit (Homo sapiens;Homo sapiens, UniProt Q01201;P19838 120-401;7-356).
Experiment in all cases: protein binding microarray; high values mean tight binding
Conditions in all cases: dsDNA, one strand shown

The target of another experiment is T1, p52p52 homodimer (Homo sapiens, UniProt Q00653 4-332).
T1 sequence: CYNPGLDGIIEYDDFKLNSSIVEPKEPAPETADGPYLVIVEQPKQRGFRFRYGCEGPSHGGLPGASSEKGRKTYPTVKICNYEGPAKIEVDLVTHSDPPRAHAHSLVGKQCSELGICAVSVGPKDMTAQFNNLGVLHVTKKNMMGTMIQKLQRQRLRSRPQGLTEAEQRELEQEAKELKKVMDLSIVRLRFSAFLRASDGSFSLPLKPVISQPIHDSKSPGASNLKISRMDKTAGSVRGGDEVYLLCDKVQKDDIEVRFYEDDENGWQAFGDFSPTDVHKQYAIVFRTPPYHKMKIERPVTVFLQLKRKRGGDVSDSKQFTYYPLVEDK

In experiment [1] the target is RELA (p65) subunit of heterodimer;p50 subunit (Homo sapiens;Homo sapiens, UniProt Q04206;P19838 1-307;7-356).
Experiment [2] addresses RELA (p65) subunit of heterodimer;p52 subunit (Homo sapiens;Homo sapiens, UniProt Q04206;Q00653 1-307;4-332).
In another experiment the target is T2, RELB subunit;p52 subunit (Homo sapiens;Homo sapiens, UniProt Q01201;Q00653 120-401;4-332).
T2 sequence 1: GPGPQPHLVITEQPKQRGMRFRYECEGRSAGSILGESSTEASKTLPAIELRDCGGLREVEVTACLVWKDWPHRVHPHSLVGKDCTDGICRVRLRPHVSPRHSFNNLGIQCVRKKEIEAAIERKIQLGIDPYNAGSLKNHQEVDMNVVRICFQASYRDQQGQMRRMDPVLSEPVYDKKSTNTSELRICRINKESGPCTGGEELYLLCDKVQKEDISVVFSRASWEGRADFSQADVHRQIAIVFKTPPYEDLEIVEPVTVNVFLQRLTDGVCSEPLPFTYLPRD
T2 sequence 2: T1 sequence

Experiment [3] deals with C-Rel subunit;p50 subunit (Homo sapiens;Homo sapiens, UniProt Q04864;P19838 1-285;7-356).
Experiment [4] has as its target T3, C-Rel subunit;p52 subunit (Homo sapiens;Homo sapiens, UniProt Q04864;Q00653 1-285;4-332).
T3 sequence 1: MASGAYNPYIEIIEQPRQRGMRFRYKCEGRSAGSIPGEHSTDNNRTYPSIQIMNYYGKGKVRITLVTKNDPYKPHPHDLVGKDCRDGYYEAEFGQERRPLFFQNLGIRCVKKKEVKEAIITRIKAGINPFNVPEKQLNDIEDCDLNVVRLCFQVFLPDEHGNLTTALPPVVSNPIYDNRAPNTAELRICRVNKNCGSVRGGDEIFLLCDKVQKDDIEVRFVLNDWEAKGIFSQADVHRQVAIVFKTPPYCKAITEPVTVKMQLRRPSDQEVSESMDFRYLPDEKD
T3 sequence 2: T1 sequence

RELARELA (p65 homodimer), sequence (Q04206 1-307): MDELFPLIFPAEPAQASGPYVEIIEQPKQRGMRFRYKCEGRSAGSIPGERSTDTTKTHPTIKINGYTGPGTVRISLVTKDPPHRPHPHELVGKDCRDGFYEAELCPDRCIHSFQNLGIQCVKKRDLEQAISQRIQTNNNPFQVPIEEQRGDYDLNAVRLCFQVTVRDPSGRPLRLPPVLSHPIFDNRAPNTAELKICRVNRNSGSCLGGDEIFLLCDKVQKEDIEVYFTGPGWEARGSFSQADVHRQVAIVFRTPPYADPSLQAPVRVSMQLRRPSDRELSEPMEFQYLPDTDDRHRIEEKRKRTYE
RELA (p65) subunit of heterodimer;p50 subunit, sequence (Q04206 1-307, chain 1 of 2): as the sequence (Q04206 1-307) above
RELA (p65) subunit of heterodimer;p50 subunit, sequence (P19838 7-356, chain 2 of 2): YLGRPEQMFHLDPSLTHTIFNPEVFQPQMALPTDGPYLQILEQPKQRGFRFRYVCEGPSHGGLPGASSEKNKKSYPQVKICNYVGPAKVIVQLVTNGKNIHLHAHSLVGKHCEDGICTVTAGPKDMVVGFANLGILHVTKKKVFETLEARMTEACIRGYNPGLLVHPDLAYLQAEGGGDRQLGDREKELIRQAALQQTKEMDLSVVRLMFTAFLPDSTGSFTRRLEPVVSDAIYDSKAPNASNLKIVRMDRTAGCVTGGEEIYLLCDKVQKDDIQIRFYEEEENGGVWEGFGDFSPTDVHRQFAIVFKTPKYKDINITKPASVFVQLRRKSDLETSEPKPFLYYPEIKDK
p50p50 homodimer, sequence (P19838 7-356): as the sequence (P19838 7-356, chain 2 of 2) above

Turning to CGAGGGCCCCC, the binding signal was -0.934 z-score with RELARELA (p65 homodimer); 0.101 z-score with p50p50 homodimer; -0.0825 z-score in the experiment with p52p52 homodimer; 0.0405 z-score in [1]; -0.0107 z-score in experiment [2]; 0.199 z-score with RELB subunit;p50 subunit. Further, the binding signal with RELB subunit;p52 subunit was 0.202 z-score; in experiment [3] it was -0.0359 z-score; in [4] it was 0.137 z-score.

On to GGGTACTCCCC, for which the binding signal is 1.34 z-score in the experiment with RELARELA (p65 homodimer); 0.682 z-score with p50p50 homodimer; 3.13 z-score with p52p52 homodimer; 1.82 z-score in [1]; 2.75 z-score in experiment [2]; 1.95 z-score with RELB subunit;p50 subunit. Besides, the figures for the binding signal (in the experiment with RELB subunit;p52 subunit; in experiment [3]; in experiment [4]) were 1.96 z-score, 1.45 z-score and 2.17 z-score, respectively.

For the sequence CGGTTTACCCC, the binding signal in the experiment with RELARELA (p65 homodimer) was 0.939 z-score; with p50p50 homodimer, 0.564 z-score; in the experiment with p52p52 homodimer, 0.746 z-score; in experiment [1], 0.807 z-score; in [2], 1.01 z-score; in the experiment with RELB subunit;p50 subunit it was 0.667 z-score. Also, the binding signal came out at 1.16 z-score with RELB subunit;p52 subunit, 1.04 z-score in experiment [3] and 1.04 z-score in experiment [4].

For CGGATCTTCCT, the binding signal with RELARELA (p65 homodimer) is 0.45 z-score; with p50p50 homodimer, -1.67 z-score; with p52p52 homodimer, -0.691 z-score; in [1], -0.69 z-score; in experiment [2], -0.836 z-score; in the experiment with RELB subunit;p50 subunit, -1.21 z-score. The binding signal is -0.889 z-score with RELB subunit;p52 subunit, -0.859 z-score in experiment [3] and -0.666 z-score in [4].

As to CGATGGGCCCT, the binding signal is -0.936 z-score in the experiment with RELARELA (p65 homodimer); -1.43 z-score in the experiment with p50p50 homodimer; -0.601 z-score in the experiment with p52p52 homodimer; -0.968 z-score in experiment [1]; -0.798 z-score in [2]; -0.95 z-score with RELB subunit;p50 subunit. Besides, the binding signal was -0.85 z-score with RELB subunit;p52 subunit, -1.73 z-score in [3] and -0.583 z-score in [4].

For GAATGCCTCCT, the binding signal with RELARELA (p65 homodimer) is -0.0578 z-score; in the experiment with p50p50 homodimer, -1.27 z-score; with p52p52 homodimer, -0.691 z-score; in [1], -0.691 z-score; in experiment [2], -0.961 z-score; with RELB subunit;p50 subunit it was -1.06 z-score. Further, the binding signal in the experiment with RELB subunit;p52 subunit was -1.25 z-score; in experiment [3], -1.51 z-score; in [4], -0.845 z-score.

In the case of CAGGTCATCCT, the binding signal with RELARELA (p65 homodimer) was -0.599 z-score; in the experiment with p50p50 homodimer it was -1.84 z-score; with p52p52 homodimer, -0.537 z-score; in [1], -1.21 z-score; in [2] it was -1.08 z-score; in the experiment with RELB subunit;p50 subunit, -1.24 z-score. Besides, the binding signal with RELB subunit;p52 subunit is -0.916 z-score; in experiment [3], -1.52 z-score; in [4], -1.02 z-score.

Regarding CAATACTTCCT, the binding signal in the experiment with RELARELA (p65 homodimer) is -0.118 z-score; with p50p50 homodimer it was -1.09 z-score; with p52p52 homodimer, -0.562 z-score; in experiment [1], -0.687 z-score; in [2] it was -0.787 z-score; in the experiment with RELB subunit;p50 subunit, -1.04 z-score. In addition, the binding signal with RELB subunit;p52 subunit was -0.781 z-score; in experiment [3], -0.77 z-score; in experiment [4] it was -0.829 z-score.

Take CAATAAGTCCT: the binding signal is 0.325 z-score with RELARELA (p65 homodimer); -1.39 z-score with p50p50 homodimer; -0.437 z-score with p52p52 homodimer; -0.836 z-score in [1]; -0.813 z-score in experiment [2]; -0.817 z-score in the experiment with RELB subunit;p50 subunit. The binding signal with RELB subunit;p52 subunit was -0.698 z-score; in experiment [3], -0.578 z-score; in experiment [4], -0.74 z-score.

Take GAAATGACCCT: the binding signal is -0.43 z-score in the experiment with RELARELA (p65 homodimer); -0.328 z-score with p50p50 homodimer; -0.304 z-score in the experiment with p52p52 homodimer; -0.247 z-score in experiment [1]; -0.11 z-score in [2]; -0.287 z-score with RELB subunit;p50 subunit. Besides, the values for the binding signal (with RELB subunit;p52 subunit; in [3]; in [4]) were -0.38 z-score, -0.632 z-score and -0.223 z-score, respectively.

CAGGTTACCCC: the binding signal was 0.269 z-score with RELARELA (p65 homodimer); 0.178 z-score in the experiment with p50p50 homodimer; 0.0851 z-score in the experiment with p52p52 homodimer; 0.345 z-score in experiment [1]; 0.253 z-score in experiment [2]; 0.443 z-score in the experiment with RELB subunit;p50 subunit. Further, the binding signal was 0.629 z-score with RELB subunit;p52 subunit, 0.552 z-score in experiment [3] and 0.49 z-score in experiment [4].

Turning to AGAATCCCCCC, the binding signal with RELARELA (p65 homodimer) was determined as 1.06 z-score; with p50p50 homodimer it was 1.63 z-score; with p52p52 homodimer, 2.16 z-score; in [1] it was 2.66 z-score; in experiment [2], 2.29 z-score; in the experiment with RELB subunit;p50 subunit it was 2.64 z-score. For the same sequence, the binding signal in the experiment with RELB subunit;p52 subunit amounted to 2.51 z-score; in [3], 1.9 z-score; in experiment [4] it was 2.21 z-score.

In the case of GGATGCGTCCT, the binding signal with RELARELA (p65 homodimer) was 0.00389 z-score; in the experiment with p50p50 homodimer, -1.17 z-score; with p52p52 homodimer it was -0.665 z-score; in experiment [1], -1.04 z-score; in [2], -0.853 z-score; with RELB subunit;p50 subunit, -1.18 z-score. Besides, the binding signal with RELB subunit;p52 subunit was -0.816 z-score; in experiment [3], -1.72 z-score; in experiment [4], -0.907 z-score.

Regarding CGAGATTTCCC, the binding signal with RELARELA (p65 homodimer) came out at 1.93 z-score; with p50p50 homodimer, 0.975 z-score; in the experiment with p52p52 homodimer it was 0.882 z-score; in [1], 1.43 z-score; in [2] it was 1.06 z-score; with RELB subunit;p50 subunit, 0.804 z-score. In addition, the binding signal with RELB subunit;p52 subunit came out at 0.926 z-score; in experiment [3], 1.31 z-score; in experiment [4] it was 0.887 z-score.

Take CGAAGCGCCCC: the binding signal with RELARELA (p65 homodimer) is -0.596 z-score; in the experiment with p50p50 homodimer it was -0.188 z-score; in the experiment with p52p52 homodimer, -0.173 z-score; in [1], -0.171 z-score; in experiment [2] it was -0.0511 z-score; with RELB subunit;p50 subunit, 0.0336 z-score. For the same sequence, the binding signal is 0.263 z-score in the experiment with RELB subunit;p52 subunit, -0.144 z-score in experiment [3] and 0.0513 z-score in experiment [4].

The record behind these values is article PMC3218832.
